Only some compounds are listed: those with a hit (about 2.3% of all), similar ones and a draw of the others.
ADAM10 inh: human ADAM10 inhibitors, primary screen, biochemical, QFRET, HTS; inhibition, % at 7 µM; Disintegrin and metalloproteinase domain-containing protein 10 (Homo sapiens), O14672; recombinant ADAM10, EDANS/DABCYL FRET peptide cleavage, 3 h; hit rate 0.62% among 370,000;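 active = inhibition above a per-campaign cutoff equal to the mean of compounds falling between control-based bounds plus 3 SD, cut at about 20% in these data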;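 also: 0% = DMSO wells while the 100% control is not disclosed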
ADAM17 inh: ADAM17 inhibitors, primary screen, biochemical, QFRET | Disintegrin and metalloproteinase domain-containing protein 17 (Homo sapiens), P78536 | hit rate 0.83% among 370,000 | recombinant ADAM17, EDANS/DABCYL FRET peptide cleavage | inhibition, % at 6.95 µM;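 active = inhibition above the mean of compounds lying between control limits plus 3 SD, set per campaign, cut at about 8.5% in these data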;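 also: 0% = DMSO-only wells as the low control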
Target sequence (P78536 215-824 limits assumed): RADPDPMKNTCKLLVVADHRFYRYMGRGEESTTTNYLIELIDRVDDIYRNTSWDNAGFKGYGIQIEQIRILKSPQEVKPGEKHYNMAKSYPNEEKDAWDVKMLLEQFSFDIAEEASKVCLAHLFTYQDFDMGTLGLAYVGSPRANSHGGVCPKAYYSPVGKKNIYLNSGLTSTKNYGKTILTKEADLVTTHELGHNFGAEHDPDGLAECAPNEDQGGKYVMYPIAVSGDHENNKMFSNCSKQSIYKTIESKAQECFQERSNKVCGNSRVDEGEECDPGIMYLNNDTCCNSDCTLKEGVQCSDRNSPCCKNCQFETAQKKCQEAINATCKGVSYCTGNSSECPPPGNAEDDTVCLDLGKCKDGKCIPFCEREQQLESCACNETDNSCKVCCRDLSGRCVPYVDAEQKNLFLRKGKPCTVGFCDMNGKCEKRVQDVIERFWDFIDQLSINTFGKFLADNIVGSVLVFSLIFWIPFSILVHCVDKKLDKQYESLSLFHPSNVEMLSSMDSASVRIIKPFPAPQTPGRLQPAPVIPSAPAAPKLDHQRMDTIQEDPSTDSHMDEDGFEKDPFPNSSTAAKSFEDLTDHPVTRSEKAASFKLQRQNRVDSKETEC
V-ATPase pH: regulators of yeast V-ATPase proton pumping, primary screen, pHLuorin cytosolic pH fluorescence | S. cerevisiae | response, % at 10 µM | hit rate 0.37% among 350,000 | AID 504577, 2011; in the data active = response mostly above about 7.3%, no sharp cut-off; inactive = mostly below about 5.4%; also: actives read high
proKLK7 act: proKLK7 zymogen activators, primary screen, biochemical, fluorescence intensity; Kallikrein-7 (Homo sapiens), P49862; purified proKLK7, EDANS-DABCYL substrate fluorescence; 100% is mature enzyme control, 0% vehicle; activation, % at 7 µM; hit rate 0.9% among 370,000;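 active = activation above the mean of all tested compounds plus 3 SD, computed per campaign excluding outliers beyond control limits, cut at about 13% in these data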
ADAM10 confirm: human ADAM10 inhibitors, confirmation, biochemical, QFRET, triplicate; hit rate 1% among 2,100; ADAM10 QFRET peptide cleavage, EDANS fluorescence; inhibition, % at 6.95 µM; shares compounds with ADAM10 inh;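 active = inhibition above about 20% chosen separately for each screening run, limit read from the data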;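 also: 0% = DMSO wells and 100% = marimastat wells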
ADAM17 ctr: ADAM17 inhibitors, counter-screen for ADAM10 exosite inhibitor project, biochemical, QFRET, high throughput; shares compounds with ADAM10 inh; ADAM17 QFRET peptide cleavage, EDANS fluorescence; inhibition, % at 6.95 µM; hit rate 0.5% among 2,100; AID 743214, 2013;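 active = mean triplicate inhibition above the solvent-only control wells' mean plus 3 SD, cut at about 12% in these data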;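 also: 0% = DMSO wells and 100% = marimastat wells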
ADAM10 ctr: ADAM10 inhibitors, counter-screen for ADAM17 exosite inhibitor project, biochemical, FRET, human ADAM10 | shares compounds with ADAM17 inh | recombinant ADAM10, EDANS/DABCYL FRET peptide cleavage, 3 h | inhibition, % at 6.95 µM | hit rate 47% among 2,900;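 active = mean inhibition over the triplicate runs exceeds the activity threshold set in the earlier primary screen, cut at about 20% in these data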;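 also: 0% = DMSO wells and 100% = marimastat wells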
ADAM17 confirm: ADAM17 inhibitors, hit retest, confirmation, biochemical, QFRET peptide cleavage. shares compounds with ADAM17 inh. recombinant ADAM17, EDANS/DABCYL QFRET peptide cleavage. inhibition, % at 6.95 µM. hit rate 65% among 2,900;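 active = mean inhibition across replicates above the hit cutoff set in the primary screen, cut at about 8.5% in these data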;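 also: 0% = DMSO wells and 100% = marimastat wells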
Starred values were filed as active, the others as inactive.

CC(=O)Nc1ccccc1N(CC(O)Cn1c2ccccc2c2ccccc21)S(=O)(=O)c1ccc(C)cc1 (stereo not given) was read as ADAM10 inh 25*, ADAM17 inh 13*, V-ATPase pH 2, proKLK7 act 0, ADAM10 confirm 10, ADAM17 ctr 4, ADAM10 ctr 38* and ADAM17 confirm 23*.
Screening Cc1ccc(NC(=S)NNC(=O)c2c(Cl)c(C)nn2C)cc1 returned ADAM10 inh 1, ADAM17 inh 1, V-ATPase pH 7 and proKLK7 act 0.
For COc1ccc(-c2cn[nH]c2-c2ccc(OCc3ccccc3)cc2O)cc1OC the results were ADAM10 inh 33*, ADAM17 inh 9.7*, V-ATPase pH -2, proKLK7 act 0, ADAM10 confirm 11, ADAM17 ctr 3, ADAM10 ctr 34* and ADAM17 confirm 16*.
`O=C(OC(C(=O)Nc1cccc(C(F)(F)F)c1)c1ccccc1)C1CCCCC1` (stereo not given) gave ADAM10 inh 25*, ADAM17 inh 12*, V-ATPase pH 0, proKLK7 act 0, ADAM10 confirm 9, ADAM17 ctr 3, ADAM10 ctr 20* and ADAM17 confirm 13*.
For COc1ccc(-c2cc(C(=O)NN=Cc3ccc(-c4ccccc4)cc3)[nH]n2)cc1 the results were ADAM10 inh 1, ADAM17 inh 3 and proKLK7 act 1.
Screening Cc1ccc(-c2cc(-c3nnc(SCC(=O)N4c5ccccc5Sc5ccccc54)n3N)[nH]n2)cc1 returned ADAM10 inh -6, ADAM17 inh -1 and proKLK7 act 0.
OC(c1ccc(F)c(F)c1)c1nc(-c2ccc(Cl)cc2)cs1 (stereo not given) was read as ADAM10 inh 20*, ADAM17 inh 7, proKLK7 act 0, ADAM10 confirm 4 and ADAM17 ctr 1.
For O=C(CSc1nc2ccccc2[nH]1)Nc1nc(-c2cccc(Br)c2)cs1 the results were ADAM10 inh 50*, ADAM17 inh 23*, V-ATPase pH 0, proKLK7 act -3, ADAM10 confirm 23*, ADAM17 ctr 7, ADAM10 ctr 40* and ADAM17 confirm 24*.
Screening COC(=O)[C@]12C[C@H](CC(=O)N3CCOCC3)C(=O)N(Cc3cccc4ccccc34)C1=C[C@H](C1CCCC1)O[C@@H]2C returned ADAM10 inh 10, ADAM17 inh 2 and proKLK7 act 1.
`O=C(/C=C/C=C/c1ccccc1)CC1(O)C(=O)N(CCc2ccccc2)c2ccccc21` (stereo not given) gave ADAM10 inh 21*, ADAM17 inh 9.3*, V-ATPase pH 4, proKLK7 act 1, ADAM10 confirm 5, ADAM17 ctr 3, ADAM10 ctr 36* and ADAM17 confirm 19*.
`CCC(NC(=O)Cn1c(-c2ccccc2)cc(C(C)=O)c1C)c1ccccc1` (stereo not given) gave ADAM10 inh -4, ADAM17 inh 0 and proKLK7 act 1.
Screening CC1(C(=O)NCc2ccc(C(F)(F)F)cc2)CCN1Cc1cc2ccccc2o1 (stereo not given) returned ADAM10 inh 24*, ADAM17 inh 11*, proKLK7 act 0, ADAM10 confirm 2, ADAM17 ctr 0, ADAM10 ctr 15 and ADAM17 confirm 7.
`O=C(CSc1nnc(-c2ccco2)c(-c2ccco2)n1)c1ccccc1` gave ADAM10 inh 27*, ADAM17 inh 9.0*, V-ATPase pH 2, proKLK7 act -1, ADAM10 confirm 4, ADAM17 ctr 2, ADAM10 ctr -11 and ADAM17 confirm -1.
For O=[N+]([O-])c1cc(Cl)cc(/C=N/NC(=S)Nc2ccc(S(=O)(=O)N3CCOCC3)cc2)c1O the results were ADAM10 inh 35*, ADAM17 inh 17*, V-ATPase pH -5, proKLK7 act 0, ADAM10 confirm 8, ADAM17 ctr 1, ADAM10 ctr 29* and ADAM17 confirm 18*.
COC(=O)C[C@@H]1C[C@H]2c3cc(NC(=O)Nc4ccccc4F)ccc3O[C@H]2[C@@H](CO)O1 was read as ADAM10 inh -7, ADAM17 inh -4 and proKLK7 act -1.
CC(C)(C)OC(=O)NCCCCCNC(=O)c1[nH]cnc1C(=O)Nc1ccc(Cl)cc1 was read as ADAM10 inh 31*, ADAM17 inh 14*, V-ATPase pH 12, proKLK7 act 0, ADAM10 confirm 5, ADAM17 ctr 2, ADAM10 ctr 39* and ADAM17 confirm 22*.
CC(C)C[C@H]1COc2cccc(N3CCOCC3)c2S(=O)(=O)N1 was read as ADAM10 inh -8, ADAM17 inh -2 and proKLK7 act 0.
COc1ccc(C(=O)NC(=S)Nc2ccc(Cc3ccncc3)cc2)cc1 was read as ADAM10 inh 36*, ADAM17 inh 9.0*, V-ATPase pH -1, proKLK7 act 0, ADAM10 confirm 3, ADAM17 ctr 1, ADAM10 ctr 23* and ADAM17 confirm 11*.
For CCOC(=O)[C@]12CCCCC/C=C\1N(Cc1ccc(OC)cc1)C(=O)[C@H]2CC(=O)NCc1cccc(C(F)(F)F)c1 the results were ADAM10 inh 21*, ADAM17 inh 11*, proKLK7 act 1, ADAM10 confirm 10, ADAM17 ctr 3, ADAM10 ctr 34* and ADAM17 confirm 14*.
For O=C(NCCCc1ccccc1)OC1CC2CC1[C@H]1CCCCN1C2 (stereo not given in full) the results were ADAM10 inh -5, ADAM17 inh -6 and proKLK7 act -1.
COc1ccc(C(C)(O)c2nc(-c3cccc(F)c3)cs2)cc1 (stereo not given) was read as ADAM10 inh 22*, ADAM17 inh 5, proKLK7 act 1, ADAM10 confirm 3 and ADAM17 ctr 0.

Compound activity from PubChem BioAssay.
